Screening results as filed in PubChem.
An excerpt weighted towards active compounds, which were near 3.1% of everything screened.
C2C12 statin = protects C2C12 myotubes from simvastatin toxicity | ATP luminescence, 48 h; scaled: DMSO 0, geranylgeraniol control 100 | rescue of ATP level, % at 7.49 µM | 0.78% of 330,000 active;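 active = mean ATP rescue above about 67%, or every replicate alone reaching that limit, limit read from the data, passing the limit was not always enough; inconclusive = no clear call, values can overlap the other calls; inactive = mean under the limit and some replicate under it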;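 also: myotubes were challenged with 10 µM simvastatin during compound exposure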
esBAF inh = blocks esBAF chromatin remodeling in mouse ES cells. Bmi1-luciferase knock-in reporter, 24 h; 100% = twice the neutral-well signal. 2% of 350,000 active. AID 602393. reporter increase, % at 12.5 µM; in the data active = activation above about 40%; inconclusive = no clear call, values can overlap the other calls;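 also: 0% = median of the plate's neutral control wells and 100% = double that signal; a rise in the Bmi1 reporter signal indicates esBAF inhibition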
Wnt bcat act = activators of Wnt/beta-catenin signaling; Wnt/beta-catenin reporter cell assay, activator, plate reader; activation, % at 9.35 µM; 1.2% of 300,000 active; AID 743398; in the data active = activation above about 30%, passing the limit was not always enough; inconclusive = no clear call, values can overlap the other calls;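 also: 0% = neutral control wells and 100% = positive control wells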
MITF act = increases MITF-driven TRPM1 promoter luciferase signal; SK-MEL-5 TRPM1-promoter luciferase, 24 h; % of positive control, neutral wells = 0; activation, % at 12.5 µM; 0.75% of 300,000 active;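 active = mean activation of at least 80% with every replicate also reaching 80%; inconclusive = mean reaches 80% but some replicate falls short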;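 also: 0% = neutral control wells and 100% = parthenolide positive control wells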
Rtt109 Vps75 = inhibitors of Candida albicans Rtt109/Vps75 histone acetyltransferase | Q5AAJ8 | purified Rtt109/Vps75, ThioGlo CoA-SH fluorescence, 4 h | inhibition, % at 34.9 µM | 0.16% of 330,000 active | AID 540336;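 active = inhibition of at least 50% in every replicate; inconclusive = best replicate reaches 50% inhibition but some replicates fall short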
Target sequence (Q5AAJ8 whole entry, looked up): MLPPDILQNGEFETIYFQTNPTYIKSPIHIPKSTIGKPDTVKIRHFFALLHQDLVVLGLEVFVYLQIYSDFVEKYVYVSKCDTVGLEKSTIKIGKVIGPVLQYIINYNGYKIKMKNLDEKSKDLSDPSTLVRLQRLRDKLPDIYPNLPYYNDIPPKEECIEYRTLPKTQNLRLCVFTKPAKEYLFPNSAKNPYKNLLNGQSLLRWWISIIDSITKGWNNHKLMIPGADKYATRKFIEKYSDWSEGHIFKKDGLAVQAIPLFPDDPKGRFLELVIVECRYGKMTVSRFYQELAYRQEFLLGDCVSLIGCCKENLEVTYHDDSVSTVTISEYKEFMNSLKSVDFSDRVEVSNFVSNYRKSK
Numbers without * were called inactive; ? = inconclusive; . = no result shown.

SMILES	C2C12 statin	esBAF inh	Wnt bcat act	MITF act	Rtt109 Vps75
O=C(C[C@@H]1CC[C@@H]2[C@H](COC[C@H](O)CN2C(=O)c2cc(Cl)cc(Cl)c2)O1)N1CCc2ccccc2C1	91*	1	.	.	.
O=C(Nc1scc(-c2ccccc2)c1C(=O)O)c1ccc(F)cc1	-3	22	0	.	-2
COc1cc(/C=N/NC(=O)CSc2ccccn2)ccc1O	.	.	4	2	1
N/C(=N\OC(=O)C1CCCCC1)c1cccc(Br)c1	3	45*	.	108*	1
CC(C)C1COC(c2cccc3ccccc23)=N1 (configuration not stated)	0	55*	39*	74	2
CCCOC(=O)c1ccc2c(c1)C(=O)N(c1ccccc1)C2=O	-3	58*	.	-4	3
CN(C)c1ccc(/C=C(\C#N)c2ccccc2)cc1	-114	1	.	24	2
COc1ccc(NC(=O)c2cc(CC(C)C)on2)cc1OC	8	50*	8	.	0
CN(C)c1cccc(C(=O)Nc2cccc(S(=O)(=O)NC3=NCCC3)c2)c1	2	55*	9	6	10
COc1ccc(NC(=O)N(C)C[C@H]2Oc3c(NC(=O)C4CCCCC4)cccc3C(=O)N([C@@H](C)CO)C[C@H]2C)cc1	?	-4	.	.	.
CCOc1ccccc1OCCOc1ccccc1CC	128*	-7	-2	-6	-6
c1ccc(-c2nc(-c3ccc(-c4ccon4)s3)no2)cc1	1	53*	36*	74	5
COc1ccc(-c2ccc3c(n2)CCCN3Cc2ccccc2C(F)(F)F)cc1	.	.	38*	.	.
C(=N\N(c1ccccc1)c1ccccc1)/c1ccc2c(c1)OCO2	.	.	-7	-6	-8
CC(=O)c1ccc2c(c1)C1C=CCC1C(c1ccncc1)N2 (configuration not stated)	4	54*	.	34	4
CCc1cc2c(=O)c(-c3cnn(-c4ccccc4)c3)coc2c(CN2CCOCC2)c1O	-22	54*	-1	34	-1
O=C(O)c1cccc(N/N=C/C2=C(Cl)c3cc(Cl)ccc3SC2)c1	.	.	40*	36	-10
C/C(=N\O)c1cccc(Br)c1	13	-3	0	11	3
Cc1cc(N/C=C/C(=O)c2cccs2)ccc1F	46	69*	11	24	13
CCCc1nc2oc3ccccc3c(=O)c2c(=O)n1-c1ccccc1	.	.	15	.	.
CCCNC(=O)Nc1ccc2c(c1)OC[C@H](C)N(C(=O)c1ccccc1F)C[C@@H](C)[C@@H](OC)CN(C)C2=O	-15	-15	.	.	.
CCC1=[N+](CC(=O)c2ccc(C)cc2)CCn2cccc21	-88	43*	6	56	-12
CC(C)NC(=O)COc1ccc(S(=O)(=O)N(C)Cc2ccccc2)cc1	2	-6	44*	-4	-15
COc1ccc(S(=O)(=O)Nc2ccc3c(c2)C(=O)N([C@@H](C)CO)C[C@@H](C)[C@H](CN(C)Cc2ccncc2)O3)cc1	-7	-6	.	.	.
CO[C@@H]1CN(C)C(=O)c2cc(NC(C)=O)ccc2OC[C@H](C)N(Cc2cccc(F)c2)C[C@@H]1C	4	-7	.	.	.
SMILES	C2C12 statin	esBAF inh	Wnt bcat act	MITF act	Rtt109 Vps75
CCCOC(=O)CN1C(=O)c2ccc(C(=O)OCCC)cc2C1=O	8	-3	.	-9	2
COc1ccc(NC(=O)N(C)C[C@@H]2Oc3cc(-c4cccc(C(=O)N(C)C)c4)ccc3S(=O)(=O)N([C@@H](C)CO)C[C@@H]2C)cc1	-5	9	.	.	.
Cc1nc(-c2ccc(NC(=O)c3ccccc3C)cc2)cs1	-7	86*	-1	60	-16
COc1cccc(S(=O)(=O)N(C)C[C@H]2OCc3ccccc3-c3c(n(C)c4ccccc34)C(=O)N([C@@H](C)CO)C[C@H]2C)c1	69*	-2	.	.	.
O=C(O)CCC(=O)OCC1CCCCC1	114*	-6	0	-4	5
COc1ccc(-n2cnc3cc(NCc4cccs4)ccc32)cc1	127*	21	8	31	17
CCOc1ncccc1C(=O)OCC(=O)Nc1ccc2c(c1)CCC2	2	-1	-5	0	-9
CNc1cc(-c2ccc(CC#N)cc2)ncn1	5	50*	3	.	.
Cc1cc2ncc(-c3cccc(Cl)c3)cn2n1	.	.	24	56	-14
CC(=O)C1=C(C)Nc2ncnn2C1c1ccccc1OCc1ccccc1 (configuration not stated)	114*	0	9	-14	3
Cc1cc(O)c(Sc2ncn[nH]2)cc1NS(=O)(=O)c1ccc(Cl)cc1	-1	-2	-3	3	7
O=C(/C=C/c1ccc([N+](=O)[O-])cc1)NCCc1ccccc1	.	.	-3	13	-12
Cc1noc(C)c1NC(=O)N(C)C[C@@H]1Oc2ccc(NC(=O)Nc3ccccc3)cc2CC(=O)N([C@H](C)CO)C[C@@H]1C	-12	0	.	.	.
CCCC(=O)n1nc(-c2ccc(C)cc2)nc1NCc1ccco1	.	.	47*	51	-1
OC[C@H]1Nc2ccc(C#Cc3ccc(F)cc3)cc2[C@@H]2[C@H]1CCN2Cc1nccs1	15	6	.	.	.
Nc1ccccc1-n1nc2ccc3ccccc3c2n1	10	41*	55*	.	.
CO[C@@H]1CN(C)C(=O)c2ccc(NC(=O)c3cc(C)on3)cc2OC[C@H](C)N(C(C)=O)C[C@@H]1C	-9	4	.	.	.
Cc1ccc(S(=O)(=O)N(C)C[C@@H]2OCCCC[C@H](C)Oc3ccc(NS(=O)(=O)c4ccccc4)cc3C(=O)N([C@H](C)CO)C[C@H]2C)cc1	-1	-2	.	.	.
Cc1ccc(NC(=O)c2c(Cl)n(C)c3ccccc23)cc1	-48	67*	.	4	17
CC(C)Sc1nc2c(c(=O)[nH]c(=O)n2C)n1Cc1ccc(Cl)cc1	149*	4	4	.	-31
CN1C[C@@H]2[C@H](c3ccccc31)[C@H](CO)N2C(=O)Nc1ccccc1Cl	6	1	.	.	.
COc1ccc(C(=O)c2c3ccccc3[n+]([O-])n2CCC(N)=O)cc1	6	47*	3	3	12
Cc1ccc(N=Nc2c(O)n(CN3CCOCC3)c3ccccc23)cc1	-4	54*	.	.	7
